Molecules are shown by their SMILES. The list shows a part of the results. Calls of active or inactive are those of the source. Cut-off read from the data, not from the text of the source: active = inhibition mostly above about 35% (no sharp cut-off); inactive = mostly below about 32%.

The target of the test is Sentrin-specific protease 1 (Homo sapiens) (UniProt Q9P0U3). Kind of test: human SENP1 catalytic domain inhibitors, confirmation, biochemical, FRET endpoint, single concentration (AID 651678).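 Note: 0% = enzyme with DMSO and 100% = no enzyme control.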 Conditions: recombinant SENP1, CyPet-SUMO1-YPet FRET cleavage; at 10 µM; stronger effect = higher value.
Sentrin-specific protease 1 (Homo sapiens), sequence (Q9P0U3 419-644 limits assumed): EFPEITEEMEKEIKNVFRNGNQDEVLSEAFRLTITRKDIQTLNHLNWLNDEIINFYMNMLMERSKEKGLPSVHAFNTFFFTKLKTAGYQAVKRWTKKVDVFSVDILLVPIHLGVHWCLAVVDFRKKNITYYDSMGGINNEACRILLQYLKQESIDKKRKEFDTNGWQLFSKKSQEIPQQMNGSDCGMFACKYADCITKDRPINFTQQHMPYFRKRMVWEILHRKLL
Take `c1coc(-c2nc3nc4ccccc4n3nc2-c2ccco2)c1`: the inhibition was 19.4% (inactive). For the compound `Cc1cccc(C)c1Nc1c(-c2ccccc2O)nc2ncccn12`, the inhibition was 16.2% (inactive). Turning to `COc1ccc(OC)c(C2C3=C(N=c4s/c(=C\c5cccc(O)c5)c(=O)n42)c2ccccc2CC3)c1` (stereo unspecified), the inhibition is 35.7% (inactive). For `CCCCCn1nnnc1-c1nc2cc3ccccc3cc2[nH]c1=O`, the inhibition is 84.5% (active).

As to `O=C(CCN1C(=O)/C(=C/c2cccs2)SC1=S)NNC(=O)c1cccc(O)c1`, the inhibition is 66.9% (active). With `O=C(NC(=O)c1ccccc1)Nc1ccccc1O` the figure was 0.15% (inactive); with `Cc1cc(C(=O)N/N=C/c2ccc(N3CCOCC3)cc2)c(C)o1`, 29.1% (inactive); with `Cc1ccc(C(=O)N/N=C\c2cc(Br)c(Br)o2)cn1`, 11.3% (inactive). Regarding `O=C1CC[C@@H]2CC3(C[C@@H]4CCN1[C@H]24)Nc1cc([N+](=O)[O-])ccc1NC3=NC1CCCCC1` (stereo partly specified), the inhibition was 21.6% (inactive).

Take `O=C1C=C(c2cccc(Cl)c2O)C[C@@H](c2ccc(F)cc2)C1`: the inhibition was 94.1% (active). Turning to `Cn1c(-c2sc3cc(C(F)(F)F)cnc3c2-c2ccccc2)n[nH]c1=S`, the inhibition is -1.85% (inactive). As for `O=C1/C(=C/c2coc3ccc(O)cc3c2=O)SC(=S)N1c1ccccc1`, the inhibition is 3.85% (inactive). As to `CCOC(=O)C1CCN(c2ncnc3c2c(-c2ccccc2)cn3-c2ccc(C)cc2)CC1`, the inhibition was 6.42% (inactive). Consider `N/C(=N\OC(=O)N1c2ccccc2Sc2ccccc21)c1ccc(Br)cc1`, for which the inhibition is -2.12% (inactive). As for `COc1cc(/C=C2\CCCc3c2nc2ccccc2c3C(=O)O)cc(Cl)c1O`, the inhibition was 97.5% (active). For `Cc1ccc2c(c1)nnc1nnc(SCC(=O)O)n12`, the inhibition was 71.8% (active).

For `Fc1cccc(Cc2c(-c3cccc(Cl)c3)nc3ccc(Br)cn23)c1`, the inhibition is 4.53% (inactive). Regarding `COc1ccc(N2C(=O)C3C(C2=O)C(C(=O)c2ccccc2)N2CCCC32)cc1` (stereo unspecified), the inhibition is 36.9% (active). With `CCN(CC)S(=O)(=O)c1cc([N+](=O)[O-])ccc1N=Nc1c(O)n(C)c2ccccc12`, the inhibition was 10.5% (inactive). For `CC(=O)c1cccc(-c2cnc3c(NC=O)cc(-c4ccc(N(C)C)cc4)cn23)c1`, the inhibition was 57.9% (active). As to `O=[N+]([O-])c1ccc(N=NNc2ccc([N+](=O)[O-])cc2)cc1`, the inhibition is 20.1% (inactive).

For orientation: inhibition means the change of the read-out against control, counted positive when it falls.

The values above are taken from PubChem BioAssay AID651678 (Sanford-Burnham Center for Chemical Genomics, 2012).
